# Bioassay records deposited in PubChem by several laboratories.
# Only some compounds are listed: those with a hit (about 7.2% of all), similar ones and a draw of the others.
# SUMO Mot1 rescue = blocks SUMOylation pathway, rescuing yeast Mot1-301 growth. growth rescue, % at 18.8 µM. hit rate 1% among 320,000. S. cerevisiae Mot1-301 growth rescue, ATP luminescence, 38.5C; percent above DMSO median, 100 means doubled;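 active = every valid replicate shows activation above 250% relative to neutral control wells; inactive = the rest, any valid replicate at or below 250%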;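 also: OY570 slx delta 5 strain wells were the positive control but not used for scaling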
# VLA-4 inh = inhibition in a human VLA-4 binding assay; P13612; hit rate 0.2% among 330,000; inhibition, % (about 7 µM as worked out from the volumes in the protocol); AID 2557; VLA-4 expressing cells, ligand binding flow cytometry; in the data active = inhibition above about 50%
# Target sequence (P13612 whole entry, looked up): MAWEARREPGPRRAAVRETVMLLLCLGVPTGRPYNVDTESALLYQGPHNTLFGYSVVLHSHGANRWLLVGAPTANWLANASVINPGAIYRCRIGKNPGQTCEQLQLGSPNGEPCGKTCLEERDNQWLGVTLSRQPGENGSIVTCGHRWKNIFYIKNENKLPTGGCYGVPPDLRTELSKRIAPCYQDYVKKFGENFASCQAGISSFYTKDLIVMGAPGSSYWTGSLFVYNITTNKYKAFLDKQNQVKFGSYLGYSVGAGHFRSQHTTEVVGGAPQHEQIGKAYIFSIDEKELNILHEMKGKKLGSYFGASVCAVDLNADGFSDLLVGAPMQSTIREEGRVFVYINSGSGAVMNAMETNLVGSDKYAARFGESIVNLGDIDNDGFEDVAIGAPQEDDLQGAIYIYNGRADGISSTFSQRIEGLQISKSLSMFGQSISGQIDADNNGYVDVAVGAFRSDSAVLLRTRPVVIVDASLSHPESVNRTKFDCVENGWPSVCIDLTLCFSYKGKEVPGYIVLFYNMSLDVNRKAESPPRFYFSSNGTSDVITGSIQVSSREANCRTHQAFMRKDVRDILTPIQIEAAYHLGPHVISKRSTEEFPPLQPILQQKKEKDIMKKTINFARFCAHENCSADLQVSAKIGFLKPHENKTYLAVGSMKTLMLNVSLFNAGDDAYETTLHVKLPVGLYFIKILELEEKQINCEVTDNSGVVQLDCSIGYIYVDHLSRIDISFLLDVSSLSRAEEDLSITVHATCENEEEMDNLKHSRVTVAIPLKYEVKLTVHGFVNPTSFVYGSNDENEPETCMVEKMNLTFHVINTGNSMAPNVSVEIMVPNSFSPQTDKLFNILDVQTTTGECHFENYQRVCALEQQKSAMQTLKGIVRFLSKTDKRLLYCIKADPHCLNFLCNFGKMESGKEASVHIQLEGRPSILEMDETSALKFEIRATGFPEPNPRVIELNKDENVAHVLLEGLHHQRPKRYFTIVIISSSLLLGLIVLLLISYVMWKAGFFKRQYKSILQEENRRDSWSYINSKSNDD
# A1 inh = inhibitors of the anti-apoptotic protein A1, read as caspase activation; MEF A1-2A-BIM cells, Caspase-Glo 3/7 luminescence, 3 h; percent of clofoctol response, vehicle zero; caspase activation, % (test concentration not listed); hit rate 0.066% among 330,000; AID 2462;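 active = over half of replicate activation scores above 10%, or exactly half above 10 with the replicate mean above 10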
# AHR activator = activates the human aryl hydrocarbon receptor; P35869; AHR-responsive luciferase reporter cells, luminescence; activation, % at 5 µM; hit rate 2.5% among 320,000; in the data active = activation above about 47%;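 also: 0% = vehicle wells and 100% = reference agonist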
# ALR H2O2 inh = human ALR oxidase inhibition via reduced H2O2 | inhibition, % (no concentration beside the values) | purified ALR, DTT oxidation, H2O2 HRP-luminol luminescence | AID 485317 | P55789 | hit rate 3.8% among 290,000;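 active = mean replicate inhibition above about 79%, with every replicate also reaching it, limit read from the data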
# Efflux pump inh = blocks antifungal efflux pumps in multiplex yeast assay | S. cerevisiae Candida pump triplex, Nile Red efflux | inhibition, % at 10 µM | hit rate 0.44% among 330,000 | AID 485275;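 active = plate passing quality check with inhibition over a set limit, or well fluorescence over plate mean plus 4 SD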;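 also: Nile Red retained in pooled yeast measured as flow cytometry median fluorescence; 0% = buffer negative control and 100% = Enniatin B positive control; higher means more Nile Red kept so more efflux inhibition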
# An asterisk follows results filed as active; ? = inconclusive; . = no result shown.
SMILES,SUMO Mot1 rescue,VLA-4 inh,A1 inh,AHR activator,ALR H2O2 inh,Efflux pump inh
O=[N+]([O-])c1cccc(N/N=C/c2cccc3ccccc23)c1,46.3,-3.8,-1.4,61.4*,.,-0.1
CCC(C)(C)n1nnnc1CN1CCc2ccccc21,-7.2,14.9,0.5,12.8,98.2*,-0.1
O=S(=O)(c1cc(Br)c(Cl)s1)N1CCCC1,12.3,-6.0,1.1,-2.6,-5.5,0.3
CCN(Cc1nc(-c2ccc(C)cc2)no1)C(=O)c1ccco1,-4.7,7.6,0.9,-1.3,-2.9,0.1
COc1cccc(CC(=O)OCC(=O)NCC(=O)Nc2cccc(C)c2C)c1,-18.6,5.9,0.7,1.8,-4.5,0.2
Cc1cc(=O)[nH]c2ccc(Cl)cc12,-15.2,-0.4,0.6,1.9,-1.2,0.0
CC1=C(C(=O)N2CCCC(N3CCN(c4cccc(C(F)(F)F)c4)CC3)C2)OCCO1 (centres undefined),146.0,7.2,0.1,-1.5,3.5,-0.6
CC1CCCN(C(=O)COc2ccc(-c3ccccc3)cc2)C1 (centres undefined),-2.7,7.1,-3.3,-5.0,-19.5,-0.1
C=CCOc1ccccc1CNc1ccc2[nH]c(=O)[nH]c2c1,5.4,-3.4,0.0,2.2,99.2*,-0.1
Cc1ccc(N=Nc2c(N)n[nH]c2N)cc1,5.2,7.8,-3.0,6.3,46.3,-0.2
Cc1cccc(Nc2n[nH]c(=S)s2)c1C,2.2,2.2,0.1,-2.3,98.9*,0.0
Cc1ccc(NC(=O)COC(=O)CN2CSCC2=O)cc1C,6.9,-0.1,0.8,2.5,98.3*,-0.1
COc1ccc(/C=C/C(=O)OCC(=O)Nc2cccc(S(=O)(=O)NC3=NCCCCC3)c2)cc1,9.1,-9.0,-0.3,-0.4,-2.3,0.2
CS(=O)(=O)N1CCN(c2ccccc2[N+](=O)[O-])CC1,-2.7,1.9,0.0,0.5,-0.4,0.2
Cc1cccc(NC(=S)NNC(=O)c2nn(C)cc2Cl)c1,5.5,-18.7,-0.6,46.5,88.7*,0.1
COc1ccccc1N1CCN(/N=C/c2ccc(O)c(O)c2)CC1,-25.5,2.0,-0.1,-0.1,99.6*,0.3
O=C(/C=C/c1ccco1)NC(=S)Nc1ccccc1N1CCOCC1,-17.8,2.3,-1.0,12.4,1.1,0.0
Cc1cc(-c2ccccc2)n2ncc(-c3ccccc3)c2n1,30.9,-6.5,-0.2,57.3*,1.7,-0.6
O=C(NCCN1CCCc2ccccc21)C1CCC(=O)N(CCc2ccccc2)C1 (centres undefined),15.3,-2.5,?,7.2,86.5*,0.0
CCOc1cc(N2CCOCC2)c(OCC)cc1NC(=O)CN1CCSC1=O,18.8,-18.2,0.6,0.9,.,0.0
Nn1c(SCC(=O)N2CCCCCC2)nnc1-c1ccco1,-1.5,9.9,-0.3,1.4,3.7,-0.1
O=c1c2ccccc2c(/C=N/NS(=O)(=O)c2ccccc2)c(O)n1-c1ccccn1,9.9,-1.8,0.3,8.9,98.1*,0.0
CCC(=O)N1c2ccc(S(=O)(=O)N3CCN(c4cc(C)ccc4C)CC3)cc2CC1C (centres undefined),155.2,0.2,-0.4,1.5,6.3,-0.1
Cc1ccc(NC(=O)c2cccs2)cc1NC(=O)c1cccc(F)c1,11.4,4.1,0.8,63.7*,0.8,0.1
CC(=O)Nc1ccc(NS(=O)(=O)c2cc([N+](=O)[O-])ccc2C)cc1,3.4,55.2*,-0.7,0.2,-3.4,0.1
COc1ccc(CNC(=O)N[C@H](C(=O)O)C(C)C)cc1OC,37.8,-5.5,0.4,0.2,-13.7,0.0
Cc1n[nH]c(C)c1NC(=O)c1cc([N+](=O)[O-])ccc1Cl,-6.5,0.3,0.1,-1.1,-16.0,0.1
C/C(=N\Nc1cccc2cccnc12)c1ccccn1,382.3,-5.6,0.4,47.0*,89.8*,-0.1
CS(=O)(=O)C1=NSC2=NC(=O)/C(=C\c3ccc(-c4ccccc4)o3)C(=N)N21,37.7,8.6,0.2,2.9,97.1*,1.1
Cc1cccc2sc(NNC(=O)c3ccc4c(c3)OCCO4)nc12,16.4,5.9,-0.3,58.8*,.,-0.6
